# Laboratory results: PubChem BioAssay (NCI)
# The panel holds about 83,000 compounds, 20% with a hit somewhere; the sample as a whole holds those more often.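 Step 1: grow cells in 96-well plates. Step 2: add test compound at a single concentration. Step 3: incubate 48 h. Step 4: record percent growth.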 The source made the active and inactive calls. Rule for the calls: active = growth percent below 10; inactive = the rest.
# Tested on: SW-620 colon
# Test: NCI-60 one-dose screen, 48 h (100 = growth as untreated, 0 = no growth, -100 = all killed)
# Details: 10 µM unless noted
row,SMILES,growth
1,CC1(C)NCCC[C@]2(C)[C@H]3CC[C@@H]4[C@H]5[C@H](C(=O)/C=C/c6ccco6)CC[C@]5(CO)CC[C@@]4(C)[C@]3(C)CC[C@@H]12,69.7% (inactive)
2,CCCCCCNC(=O)Oc1ccc(/C(=C(\C)c2ccccc2)c2ccc(OCCCN(C)C)cc2)cc1,92.4% (inactive)
3,Cc1ccc(-n2nc3c(c(C#N)c2=O)CC(c2ccccc2[N+](=O)[O-])C([N+](=O)[O-])=C3O)cc1 (configuration not stated),89.1% (inactive)
4,CN1CCN(CCNc2nccc(-c3c(-c4cccc(O)c4)nc4sccn34)n2)S1(=O)=O,65.4% (inactive)
5,Cc1cc(Cl)nc(N(CCNc2ccnc3cc(Cl)ccc23)Cc2ccccn2)n1,56.6% (inactive)
6,COc1ccc(-c2cnc3c(-c4cccc5cnccc45)cnn3c2)cc1,60.7% (inactive)
7,CCOC(=O)c1cc(C#N)n2ccc3ccccc3c12,97.9% (inactive)
8,N#CC(C(=O)/C(=N/NC(=O)c1ccccc1O)C(C#N)c1ccccc1)c1ccccc1 (configuration not stated),80.2% (inactive)
9,N#C/C(=C\c1cccc(C#N)c1)c1ccccc1,105% (inactive)
10,Cc1nc2ccc(Cl)cn2c1-c1nnc(SCc2ccc([N+](=O)[O-])cc2)o1,76.1% (inactive)
11,CCN(CC)CCn1c(=O)c2cc(OC)c(OC)cc2c2ccc3cc4c(cc3c21)OCO4,26% (inactive)
12,COc1ccc2nc(-c3ccc(-c4noc(-c5cc(OC)c(OC)c(OC)c5)n4)cc3)[nH]c2c1,63.8% (inactive)
13,CC(C)(C)[Si](C)(C)OC1[C@@H](O[Si](C)(C)C(C)(C)C)[C@@H](CNC(=O)NC(=O)CCl)O[C@H]1n1cnc2c(NC(=O)Nc3ccccc3)ncnc21 (some centres not stated),-49.7% (active)
14,O=C1C=CC(=O)N1c1cccc(Cl)c1,76% (inactive)
15,O=C(O)c1ccc2c(c1)C(=O)N(Cc1ccccc1)C2=O,98.6% (inactive)
16,O=C(Cc1ccccc1)NNc1nc(Cl)nc(N2CCN(C(c3ccccc3)c3ccccc3)CC2)n1,82.3% (inactive)
17,O=C(/C=C/c1c(-c2ccc(Cl)cc2)nn(-c2ccccc2)c1C(F)(F)F)c1ccc(Cl)cc1,104% (inactive)

row,SMILES,growth
1,O=C1Nc2ccccc2/C1=C\c1c(-c2ccc(F)cc2)nc2ccccn12,64.5% (inactive)
2,COc1cc(C2C3=C(COC3=O)N(CCO)c3cc4c(cc32)CCC4)cc(OC)c1OC (configuration not stated),21.4% (inactive)
3,CC(c1ccccc1)C(C(=O)c1ccccc1)c1ccccc1 (configuration not stated),97.7% (inactive)
4,C#Cc1cccc(NC(=O)Nc2cccc(NC(=O)CCl)c2)c1,-42.3% [8.25 µM] (active)
5,COc1cc(-c2cc(-c3ccc(N(C)C)cc3)nc(N3CCOCC3)c2C#N)cc(OC)c1OC,42.5% (inactive)
6,Cc1nc2sccn2c1-c1cn2ccsc2n1,96.9% (inactive)
7,COc1cc(CC(=O)n2ncc3ccc(N)cc32)cc(OC)c1OC,104% (inactive)
8,COC(=O)C(CC=O)C(=O)C(=O)Nc1cccc(C(F)(F)F)c1 (configuration not stated),95.6% (inactive)
9,CCNc1nc2ccc(Nc3ccnc4cc(Cl)ccc34)cc2[nH]1,57.8% (inactive)
10,Cc1cc2c(c(C)c1Cl)C(=O)/C(=C/c1ccc(O)c(O)c1)O2,105% (inactive)
11,O=C1/C=C/[C@@H](O)[C@@H]2C[C@@H](O)C[C@H]2/C=C/CCC[C@H](CCc2cccc3ccccc23)O1,-28% (active)
12,COc1cc2c(cc1OC)C(=O)/C(=C/c1cc(C)c(O)c(C)c1)S2,33.4% (inactive)
13,COc1cc(NC(=O)CSc2nc3ccc(C)cc3c(=O)n2Cc2ccccc2)cc(OC)c1OC,81.3% (inactive)
14,CN1[C@@H]2CC[C@H]1/C(=C\c1ccccc1)C(=O)/C2=C/c1ccccc1,28.8% (inactive)
15,Cc1ccc(C(=O)/C(=C/c2ccc([N+](=O)[O-])cc2)SCc2ccc(Cl)cc2)cc1,-52.1% (active)
16,CSc1nc2sc3cccc(Cl)c3n2c(=N)c1C#N,102% (inactive)
17,Cc1c2cc[nH]c(=O)c2c(C)c2c1[nH]c1cc(OCCN3CCN(C)CC3)ccc12,9.61% (active)

# Tested on: MCF7 breast
# Test: as above
# Details: 10 µM unless noted
row,SMILES,growth
1,CC1(C)NCCC[C@]2(C)[C@H]3CC[C@@H]4[C@H]5[C@H](C(=O)/C=C/c6ccco6)CC[C@]5(CO)CC[C@@]4(C)[C@]3(C)CC[C@@H]12,46.6% (inactive)
2,CCCCCCNC(=O)Oc1ccc(/C(=C(\C)c2ccccc2)c2ccc(OCCCN(C)C)cc2)cc1,21.3% (inactive)
3,Cc1ccc(-n2nc3c(c(C#N)c2=O)CC(c2ccccc2[N+](=O)[O-])C([N+](=O)[O-])=C3O)cc1 (configuration not stated),55.4% (inactive)
4,CN1CCN(CCNc2nccc(-c3c(-c4cccc(O)c4)nc4sccn34)n2)S1(=O)=O,71.3% (inactive)
5,NC(=NCCCOc1ccc(F)cc1)Nc1ccc(Cl)cc1,7.28% (active)
6,Cc1cc(Cl)nc(N(CCNc2ccnc3cc(Cl)ccc23)Cc2ccccn2)n1,53.6% (inactive)
7,COc1ccc(-c2cnc3c(-c4cccc5cnccc45)cnn3c2)cc1,78.7% (inactive)
8,CCOC(=O)c1cc(C#N)n2ccc3ccccc3c12,95.7% (inactive)
9,N#CC(C(=O)/C(=N/NC(=O)c1ccccc1O)C(C#N)c1ccccc1)c1ccccc1 (configuration not stated),55.3% (inactive)
10,N#C/C(=C\c1cccc(C#N)c1)c1ccccc1,105% (inactive)
11,Cc1nc2ccc(Cl)cn2c1-c1nnc(SCc2ccc([N+](=O)[O-])cc2)o1,55.2% (inactive)
12,CCN(CC)CCn1c(=O)c2cc(OC)c(OC)cc2c2ccc3cc4c(cc3c21)OCO4,16.1% (inactive)
13,COc1ccc2nc(-c3ccc(-c4noc(-c5cc(OC)c(OC)c(OC)c5)n4)cc3)[nH]c2c1,41.3% (inactive)
14,CC(C)(C)[Si](C)(C)OC1[C@@H](O[Si](C)(C)C(C)(C)C)[C@@H](CNC(=O)NC(=O)CCl)O[C@H]1n1cnc2c(NC(=O)Nc3ccccc3)ncnc21 (some centres not stated),-71.8% (active)
15,O=C1C=CC(=O)N1c1cccc(Cl)c1,112% (inactive)
16,O=C(O)c1ccc2c(c1)C(=O)N(Cc1ccccc1)C2=O,95.3% (inactive)
17,O=C(Cc1ccccc1)NNc1nc(Cl)nc(N2CCN(C(c3ccccc3)c3ccccc3)CC2)n1,92.3% (inactive)
18,O=C(/C=C/c1c(-c2ccc(Cl)cc2)nn(-c2ccccc2)c1C(F)(F)F)c1ccc(Cl)cc1,61.8% (inactive)
19,O=C1Nc2ccccc2/C1=C\c1c(-c2ccc(F)cc2)nc2ccccn12,62.8% (inactive)

row,SMILES,growth
1,COc1cc(C2C3=C(COC3=O)N(CCO)c3cc4c(cc32)CCC4)cc(OC)c1OC (configuration not stated),-16.2% (active)
2,CC(c1ccccc1)C(C(=O)c1ccccc1)c1ccccc1 (configuration not stated),98% (inactive)
3,C#Cc1cccc(NC(=O)Nc2cccc(NC(=O)CCl)c2)c1,4.65% [8.25 µM] (active)
4,COc1cc(-c2cc(-c3ccc(N(C)C)cc3)nc(N3CCOCC3)c2C#N)cc(OC)c1OC,36.2% (inactive)
5,Cc1nc2sccn2c1-c1cn2ccsc2n1,-39.1% (active)
6,C=CCn1c(-c2ccc(-c3nc4ccc(C)cc4[nH]3)cc2)n[nH]c1=S,82.8% (inactive)
7,COc1cc(CC(=O)n2ncc3ccc(N)cc32)cc(OC)c1OC,87.5% (inactive)
8,COC(=O)C(CC=O)C(=O)C(=O)Nc1cccc(C(F)(F)F)c1 (configuration not stated),104% (inactive)
9,CCNc1nc2ccc(Nc3ccnc4cc(Cl)ccc34)cc2[nH]1,45.1% (inactive)
10,Cc1cc2c(c(C)c1Cl)C(=O)/C(=C/c1ccc(O)c(O)c1)O2,89.4% (inactive)
11,O=C1/C=C/[C@@H](O)[C@@H]2C[C@@H](O)C[C@H]2/C=C/CCC[C@H](CCc2cccc3ccccc23)O1,-30.8% (active)
12,COc1cc2c(cc1OC)C(=O)/C(=C/c1cc(C)c(O)c(C)c1)S2,20% (inactive)
13,Cc1ccc(-n2c3c(c(-c4ccccc4)c2-c2ccccc2)C2=NCCN2C=N3)cc1,86.8% (inactive)
14,NS(=O)(=O)c1ccc(CCn2c(SCC(=O)c3ccc(Cl)cc3)nc3ccccc3c2=O)cc1,91.8% (inactive)
15,COc1cc(NC(=O)CSc2nc3ccc(C)cc3c(=O)n2Cc2ccccc2)cc(OC)c1OC,71% (inactive)
16,CN1[C@@H]2CC[C@H]1/C(=C\c1ccccc1)C(=O)/C2=C/c1ccccc1,20.4% (inactive)
17,Cc1ccc(C(=O)/C(=C/c2ccc([N+](=O)[O-])cc2)SCc2ccc(Cl)cc2)cc1,12.8% (inactive)
18,CSc1nc2sc3cccc(Cl)c3n2c(=N)c1C#N,88.4% (inactive)
19,Cc1c2cc[nH]c(=O)c2c(C)c2c1[nH]c1cc(OCCN3CCN(C)CC3)ccc12,-11.6% (active)
